# Where a name gives a salt, the structure may show the parent alone.
# What was measured:
# [1] = test system: S. cerevisiae SK1 pCDA2-eGFP (USY613), sporulating; test: CDA2-GFP sporulation assay sensitivity score (z-score vs DMSO controls); higher = stronger inhibition of sporulation, active = hit call of the paper;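 note: active if sensitivity score above 5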
# [2] = test system: S. cerevisiae AD1-9 (efflux-pump deficient), vegetative growth in YPD; test: growth sensitivity score (doubling time z-score vs DMSO controls); higher = slower growth, strongly negative scores also mark growth inhibition (complete suppression), active = hit call of the paper
# Method in brief: (§1)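 Optical density of Saccharomyces cerevisiae cultures in microtiter plates was followed every 15 min for 24 hours after seeding at an OD600 of 0.065. Eight solvent-only wells were run per experiment. Growth sensitivity scores were found by subtracting the solvent-only mean from the compound mean and dividing by the solvent-only standard deviation.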
# [3] = test system: S. cerevisiae BY4741 (wild-type), vegetative growth in YPD; test: as above
# Method in brief: as §1
Structure (SMILES),CDA2-GFP sporulation assay sensitivity score [1],growth sensitivity score [2],growth sensitivity score [3]
"CCOC(=O)[C@@]1(CCCCCCOc2ccc(Cl)cc2)CO1 [Etomoxir] (stock concentration (mM, diluted 1:100): 10)",5.49 (inactive),8.16 (active),1.54 (inactive)
"c1cnc(N2CCN(Cc3ccc4c(c3)OCO4)CC2)nc1 [Piribedil] (stock concentration (mM, diluted 1:100): 9.7)",6.47 (inactive),-3.77,1.65 (inactive)
"CC(=O)OCC(=O)NCCCOc1cccc(CN2CCCCC2)c1 [Roxatidine acetate hydrochloride] (stock concentration (mM, diluted 1:100): 9.1)",0.57 (inactive),-0.42 (inactive),-1.51 (inactive)
"Cc1[nH]cnc1CN1CCc2c(c3ccccc3n2C)C1=O [Alosetron hydrochloride] (stock concentration (mM, diluted 1:100): 8.9)",-0.89 (inactive),-0.69 (inactive),3.01 (active)
